“And” between values parts separate entries of the source, which are not always exact repeats. Identical values can stand only once. About 2,000 (36%) of roughly 5,500 compounds were called active. About 18% were inconclusive and are not listed. Rule as the data show it: active = normalized growth mostly below about 0.91 (no sharp cut-off); inconclusive = no clear call, values can overlap the other calls; inactive = mostly above about 0.92. The list shows a part of the results.
Experiment: chemical genetic growth profiling, strain panel (AID 1159580);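 also: tested at 20 µM; growth read once vehicle control cultures reached saturation at 30 °C; 1 = growth at the plate median or of vehicle wells; lower values mean less growth of the strain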
Conditions: S. cerevisiae deletion strains, growth OD

Measured: normalized growth

COc1ccc([C@@H]2CC(=O)c3c(O)cc(O)cc3O2)cc1O
inactive: locus YAL013W, strain DEP1, stronger effect = lower value 1.03 | locus YAL021C, strain ccr4, stronger effect = lower value 0.976 | locus YAL026C, strain drs2, stronger effect = lower value 0.978 | locus YAL030W, strain snc1, stronger effect = lower value 0.982 | locus YBL061C, strain skt5, stronger effect = lower value 0.977 | locus YBR009C, strain hhf1, stronger effect = lower value 0.983 | locus YBR021W, strain FUR4, stronger effect = lower value 1 | locus YBR023C, strain chs3, stronger effect = lower value 0.976 | locus YBR171W, strain sec66, stronger effect = lower value 0.999 | locus YBR229C, strain ROT2, stronger effect = lower value 1 | locus YBR231C, strain swc5, stronger effect = lower value 0.989 | locus YBR279W, strain paf1, stronger effect = lower value 0.982 | locus YCL011C, strain gbp2, stronger effect = lower value 0.975 | locus YCL016C, strain dcc1, stronger effect = lower value 0.961 | locus YCL029C, strain bik1, stronger effect = lower value 1.02 | locus YCL061C, strain MRC1, stronger effect = lower value 0.978 | locus YCL069W, strain vba3, stronger effect = lower value 0.99 | locus YCR088W, strain abp1, stronger effect = lower value 0.977 | locus YDL005C, strain med2, stronger effect = lower value 0.978 | locus YDL035C, strain GPR1, stronger effect = lower value 0.971 | locus YDL040C, strain nat1, stronger effect = lower value 0.986 | locus YDL074C, strain BRE1, stronger effect = lower value 1 | locus YDL101C, strain DUN1, stronger effect = lower value 1.01 | locus YDL185W, strain tfp1, stronger effect = lower value 1.01 | locus YDL192W, strain arf1, stronger effect = lower value 1 | locus YDR001C, strain nth1, stronger effect = lower value 0.973 | locus YDR069C, strain doa4, stronger effect = lower value 0.983 | locus YDR101C, strain arx1, stronger effect = lower value 1.02 | locus YDR137W, strain rgp1, stronger effect = lower value 0.973 | locus YDR159W, strain sac3, stronger effect = lower value 0.995 | locus YDR162C, strain NBP2, stronger effect = lower value 0.999 | locus YDR195W, strain ref2 0.994 | locus YDR297W, strain sur2, stronger effect = lower value 0.976 | locus YDR318W, strain mcm21, stronger effect = lower value 0.993 | locus YDR334W, strain swr1, stronger effect = lower value 0.985 | locus YDR335W, strain msn5, stronger effect = lower value 0.975 | locus YDR388W, stronger effect = lower value 1 | locus YDR392W, strain spt3, stronger effect = lower value 0.862 | locus YDR502C, strain sam2, stronger effect = lower value 0.995 | locus YEL003W, strain gim4, stronger effect = lower value 0.976 | locus YEL037C, strain rad23, stronger effect = lower value 0.973 | locus YEL061C, strain CIN8 (second series), stronger effect = lower value 0.977 | locus YEL061C, strain CIN8, stronger effect = lower value 1 | locus YER015W, strain faa2, stronger effect = lower value 0.983 | locus YER016W, strain bim1, stronger effect = lower value 0.976 | locus YER110C, stronger effect = lower value 1.01 | locus YER111C, strain swi4, stronger effect = lower value 0.963 | locus YER155C, strain BEM2 (second series), stronger effect = lower value 0.926 | locus YER155C, strain BEM2, stronger effect = lower value 0.998 | locus YER167W, strain BCK2, stronger effect = lower value 1 | locus YFR010W, strain ubp6, stronger effect = lower value 0.972 | locus YGL078C, strain dbp3, stronger effect = lower value 1 | locus YGL086W, strain mad1, stronger effect = lower value 1.03 | locus YGL167C, strain pmr1, stronger effect = lower value 0.977 | locus YGL173C, strain kem1, stronger effect = lower value 0.978 | locus YGL227W, strain vid30, stronger effect = lower value 0.988 | locus YGL240W, strain doc1, stronger effect = lower value 0.989 | locus YGL248W, strain PDE1, stronger effect = lower value 1.01 | locus YGL253W, strain hxk2, stronger effect = lower value 0.961 | locus YGR078C, strain PAC10, stronger effect = lower value 1.02 | locus YGR135W, strain pre9, stronger effect = lower value 0.979 | locus YGR229C, strain SMI1, stronger effect = lower value 0.983 | locus YGR252W, strain gcn5, stronger effect = lower value 0.893 | locus YHR013C, strain ard1, stronger effect = lower value 0.955 | locus YHR027C, strain rpn1, stronger effect = lower value 0.994 | locus YHR030C, strain SLT2, stronger effect = lower value 1.01 and 1 | locus YHR079C, strain IRE1 (second series), stronger effect = lower value 1.01 | locus YHR079C, strain IRE1, stronger effect = lower value 1.01 | locus YHR094C, strain hxt1, stronger effect = lower value 1.01 | locus YHR129C, strain ARP1, stronger effect = lower value 1 | locus YHR142W, strain chs7, stronger effect = lower value 0.918 | locus YHR200W, strain rpn10, stronger effect = lower value 0.993 | locus YIL066C, strain RNR3, stronger effect = lower value 0.979 | locus YIL073C, strain SPO22, stronger effect = lower value 1.05 | locus YIL125W, strain kgd1, stronger effect = lower value 1.01 | locus YIR030C, strain dcg1, stronger effect = lower value 1.01 | locus YJL092W, strain hpr5, stronger effect = lower value 0.976 | locus YJL095W, strain BCK1 (second series), stronger effect = lower value 0.978 | locus YJL095W, strain BCK1, stronger effect = lower value 1.04 and 1 | locus YJL115W, strain asf1, stronger effect = lower value 0.984 | locus YJL129C, strain trk1, stronger effect = lower value 0.939 | locus YJL134W, strain LCB3, stronger effect = lower value 1 | locus YJL154C, strain vps35, stronger effect = lower value 0.98 | locus YJL164C, strain tpk1, stronger effect = lower value 0.972 | locus YJL166W, strain qcr8, stronger effect = lower value 0.969 | locus YJL168C, strain set2, stronger effect = lower value 1 | locus YJL187C, strain SWE1 (second series), stronger effect = lower value 1.02 | locus YJL187C, strain SWE1, stronger effect = lower value 0.981

Source: PubChem BioAssay AID1159580 (chemical genetic matrix, 2015)
